Records with an inconclusive call do not appear. Values without a mark were called inactive. Activity calls are given as the source filed them. The call rests on the fitted dose curve; in most records, active means well fitted cell-killing curve with a large enough effect in the repeat runs (not every such curve was filed as active); inconclusive means weak or mixed curves, or effect the other way; inactive means no such curve, though single readings can be large or run the other way.
On the % scale 0 is the no-effect control and ±100 the full control effect.

The nature of the experiment: qHTS assay to identify small molecule antagonists of the estrogen related receptor signaling pathway with the pleiotropic PPARgamma coactivator (PGC) from Tox21 10K library - cell viability counter screen (AID 1224840). Further: nearly all actives have a fitted effect of over 40% in size. The note with it: PGC/ERR reporter cells viability, CellTiter-Fluor, 17.5 h; series mostly up to 92.4 µM. An outline of the steps: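 Readout: fluorescence intensity from CellTiter-Fluor after 30 min at 37 C/5% CO2. Preceded by 17.5 h treatment of PGC/ERR cells with DMSO-dissolved compounds, added 6 h post-seeding.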
As for `O=S(=O)(O)c1cccc2c(S(=O)(=O)O)cccc12`, the outcome was inactive.

In the case of `COc1ccnc(CS(=O)c2nc3cc(OC(F)F)ccc3[nH]2)c1OC` (stereo not drawn), the result was inactive. For `CCCO[Si](OCCC)(OCCC)OCCC`, the outcome was inactive. Turning to `C=COCC1CCC(COC=C)CC1` (stereo not drawn), the call was inactive. Same read-out and setting: the same measure for `CCCc1nn(C)c2c(=O)[nH]c(-c3cc(S(=O)(=O)N4CCN(C)CC4)ccc3OCC)nc12`: “inactive”; for `CC1=CCC(O)(C(C)C)CC1` (stereo not drawn): “inactive”; for `CCOC(=O)COC(=O)c1ccccc1C(=O)OCC`: “inactive”. `CCC(C(=O)NC(=O)NC(C)=O)c1ccccc1` (stereo not drawn): the result was inactive. With `O=C(CO)[C@@H](O)[C@H](O)[C@@H](O)CO`, the result was inactive. As to `CN(C)[C@@H]1C(=O)C(C(=O)NCN2CCCC2)=C(O)[C@@]2(O)C(=O)C3=C(O)c4c(O)cccc4[C@@](C)(O)C3C[C@@H]12` (stereo partly drawn), the call was inactive. On to `CCCCOCCOC(=O)CCCCCCCCC(=O)OCCOCCCC`, for which the call was inactive. With `NC(=O)Cc1cccc2ccccc12`, the call was inactive.

On to `CO[Si](C)(OC)c1ccccc1`, for which the compound was called inactive. For `CCOC(=O)CCC(=O)OCC`, the outcome was inactive.

Consider `O=C(O)CCSCCC(=O)O`, for which the result was inactive. With `CN1C(C)(C)CC(O)CC1(C)C`, the result was inactive. Turning to `O=C1c2ccccc2C(=O)c2cc(O)ccc21`, the compound was classed as inactive. `C=CCOCC(O)CO` (stereo not drawn): the compound was classed as inactive. Still for that read-out and setting: the value for `COc1cc(C(=O)OC(COCCC(C)C)CN2CCOCC2)cc(OC)c1OC` (stereo not drawn) was “inactive”. Take `O=C(O)CCCC[P+](c1ccccc1)(c1ccccc1)c1ccccc1`: the call was inactive.

With `Cc1cccc(C)c1NC(=O)CC12CCCN1CCC2`, the compound was called inactive.

For the compound `CC1=NS(=O)(=O)c2cc(Cl)ccc2N1`, the result was inactive. `CC(C)C(=O)OC(=O)C(C)C`: the call was inactive. For `CC/C=C\CCOC(C)OCC` (stereo not drawn), the outcome was inactive. For `CC(=O)C1CCCCC1=O` (stereo not drawn), the result was inactive. Take `CC(C)(C)C(=O)c1ccccc1`: the outcome was inactive. The same measure, in the same setting: the same measure for `O=C(c1ccccc1)C1(O)CCCCC1`: “inactive”; for `CC1(C)OC[C@@H](COC(=O)CCc2ccc(OC[C@@H](O)CNCCNC(=O)N3CCOCC3)cc2)O1`: “inactive”; for `CCCCCCC1CCC(=O)O1` (stereo not drawn): “inactive”. Turning to `CCCCN(CCC(=O)OCC)C(C)=O`, the result was inactive.

Turning to `CCCCCCCCCCCCCCCCCCO`, the call was inactive. Turning to `C[N+]12CCC(CC1)C(OC(=O)C(O)(c1ccccc1)c1ccccc1)C2` (stereo not drawn), the compound was classed as inactive. `Clc1cc(Cl)cc(Cl)c1`: the call was inactive.

Turning to `CC1=NN(c2cccc(S(=O)(=O)O)c2)C(=O)C1`, the compound was called inactive. The same measure, in the same setting: the same measure for `CN(C)CCN(C)CCN(C)C`: “inactive”.

Take `Cc1cc(C)c(N=Nc2c(O)c(S(=O)(=O)O)cc3cc(S(=O)(=O)O)ccc23)cc1C`: the viability change, negative = cytotoxic is -4.24% [at 8.39 µM]. Take `C[N+](C)(C)CCCCCCCCCC[N+](C)(C)C`: the outcome was inactive.

Take `NC(=O)N[C@@H](CCC(=O)O)C(=O)O`: the result was inactive.

(Values after PubChem BioAssay (Tox21).)
